Source: PubChem BioAssay
Rows were chosen to be rich in hits. Some 2.4% of all compounds tested hit in one or more screens of this group.
Pf Dd2 growth = blocks growth of Plasmodium falciparum Dd2 parasites; P. falciparum Dd2 growth, SYBR Green, 72 h; active compounds read low; activity change, % at 10 µM; 94,000 tested, 2.3% active; AID 1159554; in the data active = activity change below about -80%
C diff HTS = inhibitors of Clostridium difficile growth | Clostridium difficile clinical isolate growth, OD600, 24 h; active compounds read low | growth activity, negative = inhibition, % at 16 µg/mL (by protocol) | 86,000 tested, 0.25% active | AID 1259249;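 active = mean growth activity at or below -80% and every replicate also at or below -80%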;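 also: 0% = DMSO wells and -100% = levofloxacin 16 µg/mL wells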
* = called active by the depositor; ? = inconclusive; · = no result shown.

SMILES | Pf Dd2 growth | C diff HTS
C[C@@H]1CCCCO[C@H](CN(C)C(=O)Nc2ccc(F)cc2)[C@H](C)CN([C@H](C)CO)C(=O)c2cc(NS(=O)(=O)c3cccs3)ccc2O1 | -86* | 4
C[C@@H]1CN([C@@H](C)CO)C(=O)c2cc(NC(=O)Nc3ccccc3)ccc2O[C@@H](C)CCCCO[C@@H]1CN(C)Cc1ccc(C(F)(F)F)cc1 | -82* | 0
C[C@@H]1CCCCO[C@@H](CN(C)Cc2ccc(Cl)c(Cl)c2)[C@H](C)CN([C@H](C)CO)C(=O)c2cc(NC(=O)C3CCCCC3)ccc2O1 | -83* | 3
COc1ccccc1C#Cc1ccc([C@@H]2[C@@H](CO)N(C(=O)C3CCCC3)[C@H]2C#N)cc1 | -88* | 16
COc1ccc2c3c(n(C)c2c1)[C@H](CO)N(C(=O)c1ccc(F)cc1)CC31CCN(C(=O)c2ccc(F)cc2)CC1 | -58 | 9
OC[C@H]1Nc2ccc(-c3cccc(F)c3)cc2[C@H]2[C@@H]1CCN2Cc1ccncc1 | -47 | -13
C[C@@H]1CCCCO[C@@H](CN(C)C(=O)Nc2ccc(F)cc2)[C@H](C)CN([C@H](C)CO)C(=O)c2cc(NS(=O)(=O)c3cccs3)ccc2O1 | -86* | 2
C[C@@H]1CN([C@H](C)CO)C(=O)c2cc(NC(=O)NC3CCCCC3)ccc2O[C@@H](C)CCCCO[C@@H]1CN(C)S(=O)(=O)c1cccs1 | -84* | -5
CCCNC(=O)N1CC2(CN(Cc3ccc(OC)cc3)C2)c2c(n(C)c3cc(OC)ccc23)[C@H]1CO | -81* | -24
COc1ccc(C#Cc2ccc([C@@H]3[C@H](CO)N4CCCCN(C(=O)Nc5ccccc5F)C[C@@H]34)cc2)cc1 | -82* | 15
COCC(=O)Nc1ccc2c(c1)C(=O)N(C)[C@@H]1CC[C@H](CC(=O)Nc3ccccc3)O[C@@H]1CO2 | -23 | 0
COc1ccc(NC(=O)N(C)C[C@H]2OCCCC[C@@H](C)Oc3ccc(N(C)C)cc3C(=O)N([C@H](C)CO)C[C@H]2C)cc1 | 8 | -1
COc1ccc2c3c(n(C)c2c1)[C@@H](CO)N(C(=O)Nc1ccc(F)cc1)CC31CN(Cc2cccc(F)c2)C1 | 7 | ·
O=C(Nc1ccccc1F)N1CC(=O)N2[C@H](CO)[C@H](c3ccc(-c4ccccc4)cc3)[C@@H]2C1 | -6 | -2
C[C@@H]1CN([C@@H](C)CO)C(=O)c2cc(NS(=O)(=O)c3cccs3)ccc2O[C@@H](C)CCCCO[C@@H]1CN(C)C(=O)Nc1ccc(C(F)(F)F)cc1 | -82* | -11
O=C(C1CCCC1)N1CC2(C1)[C@@H](c1ccccc1)[C@@H](CO)N2Cc1ccc(Cl)cc1 | -16 | 12
O=C(N[C@H]1CC[C@H](CCNS(=O)(=O)c2cccc(Cl)c2)O[C@@H]1CO)c1ccncc1 | -6 | ·
C[C@@H]1CCCCO[C@H](CN(C)Cc2ccc(C(F)(F)F)cc2)[C@H](C)CN([C@@H](C)CO)C(=O)c2cc(NC(=O)Nc3ccccc3)ccc2O1 | -76 | 4
C[C@H]1CN([C@@H](C)CO)S(=O)(=O)c2ccc(-c3cccc(C(=O)N(C)C)c3)cc2O[C@@H]1CN(C)C(=O)Nc1ccc(F)cc1 | -39 | -5
C[C@H]1CCCCO[C@@H](CN(C)Cc2ccccc2)[C@@H](C)CN([C@@H](C)CO)C(=O)c2cc(NC(=O)Nc3ccc(C(F)(F)F)cc3)ccc2O1 | -86* | 23
O=C(Nc1ccccc1)Nc1ccc2c(c1)[C@@H]1C[C@@H](CC(=O)N3CCOCC3)O[C@H](CO)[C@@H]1O2 | 2 | 1
COc1ccc(NC(=O)N(C)C[C@@H]2OCCCC[C@@H](C)Oc3ccc(NC(=O)C4CCCCC4)cc3C(=O)N([C@@H](C)CO)C[C@H]2C)cc1 | -10 | -1
C[C@@H]1CCCCO[C@@H](CN(C)CC2CCCCC2)[C@H](C)CN([C@H](C)CO)C(=O)c2cc(NC(=O)CCCCCC(=O)Nc3ccccc3N)ccc2O1 | ? | 2
O=C(C[C@@H]1C=C[C@@H](NC(=O)NC2CCCCC2)[C@H](CO)O1)NCc1ccc(Cl)cc1 | -8 | -29
CCNC(=O)Nc1ccc2c(c1)C(=O)N(C)[C@@H]1CC[C@@H](CC(=O)NCc3cccc(F)c3)O[C@H]1CO2 | -19 | -3
C[C@H]1CN([C@@H](C)CO)C(=O)c2cccc(NC(=O)Nc3ccc(C(F)(F)F)cc3)c2O[C@H]1CN(C)Cc1ccc(C(F)(F)F)cc1 | -8 | 27
Cc1ccc(S(=O)(=O)N(C)C[C@H]2OCCCC[C@H](C)Oc3ccc(NS(=O)(=O)c4cccs4)cc3C(=O)N([C@@H](C)CO)C[C@H]2C)cc1 | -85* | ·
